Measurements from PMC4336329 (PLoS ONE, 2015).
In all, about 310,000 compounds went through this assay and about 14,000 (4.5%) showed an effect of 50% or more. The effect is printed as a negative number. The sample holds strong results, similar compounds and a random draw of the others, so the mix is not that of the screen.

target: human ether-à-go-go-related gene (hERG) potassium channel (human, UniProt Q12809); assay: primary screen, population patch clamp on CHO cells stably expressing hERG; higher = less effect of the substance
Sequence (Q12809 whole entry, looked up): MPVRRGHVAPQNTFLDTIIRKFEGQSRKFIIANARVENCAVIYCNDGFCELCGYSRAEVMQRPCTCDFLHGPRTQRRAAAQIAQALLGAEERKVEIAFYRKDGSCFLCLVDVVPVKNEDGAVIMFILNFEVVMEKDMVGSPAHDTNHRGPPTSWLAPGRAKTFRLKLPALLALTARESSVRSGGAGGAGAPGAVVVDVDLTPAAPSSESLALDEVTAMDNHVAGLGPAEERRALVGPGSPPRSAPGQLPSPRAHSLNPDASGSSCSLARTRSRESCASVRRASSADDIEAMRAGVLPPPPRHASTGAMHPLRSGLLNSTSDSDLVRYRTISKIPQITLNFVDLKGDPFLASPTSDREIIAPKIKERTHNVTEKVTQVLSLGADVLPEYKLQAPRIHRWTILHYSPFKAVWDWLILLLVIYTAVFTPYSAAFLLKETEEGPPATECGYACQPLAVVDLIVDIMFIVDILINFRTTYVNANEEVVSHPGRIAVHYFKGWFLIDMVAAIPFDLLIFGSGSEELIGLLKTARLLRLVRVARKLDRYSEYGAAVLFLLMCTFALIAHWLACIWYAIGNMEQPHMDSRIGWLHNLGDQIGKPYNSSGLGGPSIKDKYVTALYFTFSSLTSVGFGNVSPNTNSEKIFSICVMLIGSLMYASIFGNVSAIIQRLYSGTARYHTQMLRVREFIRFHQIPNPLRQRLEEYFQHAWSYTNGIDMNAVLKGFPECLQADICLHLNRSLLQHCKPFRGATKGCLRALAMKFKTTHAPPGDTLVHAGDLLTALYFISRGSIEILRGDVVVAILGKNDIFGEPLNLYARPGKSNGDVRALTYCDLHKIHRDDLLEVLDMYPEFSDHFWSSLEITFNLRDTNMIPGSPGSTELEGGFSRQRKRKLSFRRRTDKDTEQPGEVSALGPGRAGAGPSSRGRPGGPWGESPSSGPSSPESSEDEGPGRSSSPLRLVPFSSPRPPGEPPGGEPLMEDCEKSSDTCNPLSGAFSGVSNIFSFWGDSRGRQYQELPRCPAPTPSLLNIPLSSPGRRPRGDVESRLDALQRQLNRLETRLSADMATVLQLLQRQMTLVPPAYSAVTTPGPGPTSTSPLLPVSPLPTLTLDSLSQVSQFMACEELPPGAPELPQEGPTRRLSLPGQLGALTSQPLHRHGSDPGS
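Also: peak tail current of the secondary pulse compared with the same well before compound.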

SMILES	hERG current change (%, negative = inhibition) at 10uM [%]
O=C(N/N=C/c1cccc([N+](=O)[O-])c1)C1CC(=O)N(c2ccc(F)cc2)C1 (stereo not drawn)	-65.8
Cc1cccc2nc(CSc3nc4[nH]ncc4c(=O)n3-c3cccc(Cl)c3)cc(=O)n12	-23.3
Cc1ccc(N(Cc2ccccc2)C(=O)c2cc(S(=O)(=O)N3CCOCC3)ccc2N2CCCC2)cc1	5.59
O=C(C1CCCN(Cc2cc(Br)ccc2O)C1)N1CCCCC1.O=C(O)C(=O)O (stereo not drawn)	-31.6
COc1ccc(-c2nnc(OCc3ccccc3)c3ccccc23)cc1	1.82
N#Cc1c(C(F)(F)F)cc(-c2ccccc2)nc1SCC(=O)N1CCOCC1	-8.28
CC(C)Cc1ccc(C(C)C(N)=NCCc2ccccc2)cc1.Cl (stereo not drawn)	-67.5
C=CCC1(CC=C)CCCN1C(=O)C1CCC(=O)N(CCc2ccccc2)C1 (stereo not drawn)	-12.5
CC(C)=C1C2CCC1C1C(=O)N(c3nc(-c4ccccc4)c(C)s3)C(=O)C21 (stereo not drawn)	-2.93
Cc1cccc(CC2CC(=O)N(c3ccc([N+](=O)[O-])cc3)C2=O)c1 (stereo not drawn)	-53.3
Cn1c2ccccc2c2nnc(SCC(N)=O)nc21	-7.5
Cc1ccc(S(=O)(=O)Oc2ccc(/C=C3\N=C(c4cccc(C)c4)OC3=O)cc2)cc1	1.5
COc1cc(CNCc2ccc(SC)cc2)cc(OC)c1	-14.9
Cc1cccc(NC(=O)CSCC(=O)Nc2cc(S(=O)(=O)N3CCOCC3)ccc2OC(C)C)c1	-87.2
O=C(CSc1nnc(-c2ccncc2)n1Cc1ccco1)Nc1ccccc1Cl	-36.3
COc1cccc(N(CC(=O)NC2CCCC2)C(=O)CCC(=O)Nc2cc(C)on2)c1	-16.4
COc1ccc(OC)c(S(=O)(=O)N(C)CC(=O)N2CCc3ccccc3C2)c1	-35.1
CN(Cc1ccccc1)S(=O)(=O)c1ccc(Cl)c(C(=O)NCc2cccnc2)c1	-32.8
COc1ccccc1-c1noc(CCC(=O)Nc2cc(C(F)(F)F)ccc2Cl)n1	-3.68
Cc1ccccc1-c1nc2cc(N)ccc2o1	-15.6
N#CC1=C(N)OC2=C(C(=O)CCC2)[C@]12C(=O)N(CC(N)=O)c1ccccc12	4.73
CCN(CC(=O)NCc1ccc(Cl)cc1)C(=O)CCC(=O)c1ccc(F)cc1	-61.9
CC(C)(Oc1ccc(Cl)cc1)C(=O)N(Cc1ccccc1)c1ccccn1	-7.15
Cl.OC(COC(c1ccc(Cl)cc1)c1ccc(Cl)cc1)CN1CCN(c2ccccn2)CC1 (stereo not drawn)	-82.4
Cn1cc(/C=C(\NC(=O)c2ccccc2Cl)C(=O)NCCN2CCOCC2)c2ccccc21	-30
CN(C)c1ccc(C(=O)/C=C/c2ccccc2)cc1	8.65
O=CN1CCCN(Cc2nc(-c3cccc(Cl)c3)no2)CC1	-13.3

SMILES	hERG current change (%, negative = inhibition) at 10uM [%]
CCSc1ccc2nnc(-c3cccs3)n2n1	-34
Cc1ccc(OCCC(=O)OCC(=O)c2c(N)n(CC(C)C)c(=O)n(C)c2=O)cc1	-71.9
COc1cc(OC)nc(NC(=O)CSc2nc3ccccc3[nH]2)n1	-1.61
CCc1ccc(OCC(=O)N2CCN=C2c2ccccc2)cc1	-5.36
COc1ccc(-n2nnc3c(SCC(=O)Nc4ccccc4F)ncnc32)cc1	18.9
C/C(=N\NC(=O)CN1CCN(Cc2ccccc2)CC1)c1cccs1	-50.9
COc1ccc(OCC(=O)Nc2ccc3c(c2)nc(CCN2CCN(C)CC2)n3C)cc1	-8.47
Cc1ccc(-c2noc(Cn3cc(S(=O)(=O)N4CCCC4)ccc3=O)n2)cc1	8.62
COC(=O)c1ccc([C@H]2CC(=O)O2)cc1	1.35
Cc1cccc(C)c1NC(=O)CSc1nnc(-c2ccncc2)n1Cc1ccco1	-29.2
CCc1ccc(CN2CCSCC2)cc1	7.39
CN(CCc1cnn(C)c1)Cc1cn[nH]c1-c1ccc(-c2ccccc2)cc1	-66.6
COc1cc2cc(CN(CCN3CCCC3)C(=O)Nc3ccccc3Cl)c(=O)[nH]c2cc1OC	-6.16
COc1cc(NC(=O)CN2CCN(c3ccccc3F)CC2)cc(OC)c1	-10.2
Cn1c(=O)c2c(nc(OCc3cccnc3)n2Cc2c(F)cccc2Cl)n(C)c1=O	1.03
c1ccc2c(c1)CCCN2Cc1nnnn1CC1CCCO1 (stereo not drawn)	7.06
CC(C)Cn1c(N)c(C(=O)COC(=O)COc2cccc(C(F)(F)F)c2)c(=O)n(C)c1=O	-50.9
O=C(/C=C\c1ccco1)Nc1ccc(N2CCN(C(=O)c3ccccc3)CC2)cc1	-55.7
COc1ccccc1CCNC(=O)C(=O)NCC1OCCN1S(=O)(=O)c1ccc(Br)cc1 (stereo not drawn)	-25.6
O=C(Nc1ccccc1Cc1ccccc1)c1ccccc1F	-4.48
Cc1nn(-c2ccccc2)c2[nH]c(=O)c(CNCc3ccc4c(c3)OCO4)cc12	-28.7
CCOCCn1c(SCc2ccc(F)cc2)nc2c1c(=O)[nH]c(=O)n2C	-19.5
CC(C)Cc1cc(CN2CCC(CO)(Cc3ccccc3)CC2)[nH]n1	-71.6
Cc1ccc(C)n1-c1ccc(N2CCOCC2)nc1	-1.52
CC(=O)c1cccc(NC(=O)C(C)OC(=O)CN2C(=O)NC(C)(C)C2=O)c1 (stereo not drawn)	23.8
CC(C)C(=O)Nc1ccc(NC(=O)CCc2ccccc2)cn1	18.4
CCCCn1c(SCC(=O)Nc2ccc3c(c2)CCC3)nc2ccccc2c1=O	-33.6
